Among all 5,500 compounds or so, about 2,000 (36%) were called active. About 18% were inconclusive and are not listed. Cut-off read from the data, not from the text of the source: active = normalized growth mostly below about 0.91 (no sharp cut-off); inconclusive = no clear call, values can overlap the other calls; inactive = mostly above about 0.92. This is one part of the list.
Test: chemical genetic growth profiling, strain panel (AID 1159580);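 note: tested at 20 µM; growth read once vehicle control cultures reached saturation at 30 °C; 1 = growth at the plate median or of vehicle wells; lower values mean less growth of the strain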
Conditions: S. cerevisiae deletion strains, growth OD

Measured: normalized growth

CC(=O)O[C@@H]1CC2C(C)(C)[C@H](O)C=C[C@]2(C)C2CC[C@@]3(C)[C@H](c4ccoc4)OC(=O)C4OC43[C@@]21C (stereo not given in full)
inactive: locus YAL021C, strain ccr4, hits give low values 1.02 | locus YAL026C, strain drs2, hits give low values 1.03 | locus YAL030W, strain snc1, hits give low values 1.01 | locus YBL061C, strain skt5, hits give low values 1.02 | locus YBR009C, strain hhf1, hits give low values 1.02 | locus YBR023C, strain chs3, hits give low values 1.03 | locus YBR171W, strain sec66, hits give low values 1.01 | locus YBR231C, strain swc5, hits give low values 1.02 | locus YBR279W, strain paf1, hits give low values 1.02 | locus YCL011C, strain gbp2, hits give low values 1.02 | locus YCL016C, strain dcc1, hits give low values 1.02 | locus YCL061C, strain MRC1, hits give low values 1.01 | locus YCL069W, strain vba3, hits give low values 1.02 | locus YCR088W, strain abp1, hits give low values 1.02 | locus YDL005C, strain med2, hits give low values 1.01 | locus YDL040C, strain nat1, hits give low values 1.02 | locus YDR001C, strain nth1, hits give low values 1.01 | locus YDR069C, strain doa4, hits give low values 1.04 | locus YDR137W, strain rgp1, hits give low values 1.03 | locus YDR159W, strain sac3, hits give low values 1.03 | locus YDR195W, strain ref2 1.06 | locus YDR297W, strain sur2, hits give low values 1.01 | locus YDR334W, strain swr1, hits give low values 1.02 | locus YDR335W, strain msn5, hits give low values 1.02 | locus YDR392W, strain spt3, hits give low values 0.963 | locus YEL003W, strain gim4, hits give low values 1.02 | locus YEL037C, strain rad23, hits give low values 1.02 | locus YEL061C, strain CIN8 (second series), hits give low values 1.01 | locus YER015W, strain faa2, hits give low values 1.02 | locus YER016W, strain bim1, hits give low values 1.02 | locus YER111C, strain swi4, hits give low values 1.02 | locus YER155C, strain BEM2 (second series), hits give low values 1.03 | locus YFR010W, strain ubp6, hits give low values 1.03 | locus YGL167C, strain pmr1, hits give low values 1.02 | locus YGL173C, strain kem1, hits give low values 1.02 | locus YGL227W, strain vid30, hits give low values 1.02 | locus YGL240W, strain doc1, hits give low values 1.02 | locus YGL253W, strain hxk2, hits give low values 1.01 | locus YHR013C, strain ard1, hits give low values 1.04 | locus YHR027C, strain rpn1, hits give low values 1.02 | locus YHR030C, strain SLT2, hits give low values 0.999 | locus YHR079C, strain IRE1, hits give low values 0.99 | locus YHR142W, strain chs7, hits give low values 1.02 | locus YJL092W, strain hpr5, hits give low values 1.02 | locus YJL095W, strain BCK1 (second series), hits give low values 1.02 | locus YJL095W, strain BCK1, hits give low values 1 | locus YJL115W, strain asf1, hits give low values 1.02 | locus YJL129C, strain trk1, hits give low values 1.04 | locus YJL154C, strain vps35, hits give low values 1.01 | locus YJL164C, strain tpk1, hits give low values 0.998 | locus YJL166W, strain qcr8, hits give low values 1.01 | locus YJL187C, strain SWE1, hits give low values 1.01 | locus YJR066W, strain TOR1, hits give low values 0.963 | locus YKL160W, strain elf1, hits give low values 1.01 | locus YKR026C, strain gcn3, hits give low values 0.998 | locus YKR091W, strain srl3, hits give low values 1.02 | locus YLL001W, strain dnm1, hits give low values 1.01 | locus YLL026W, hits give low values 1.02 | locus YLL041C, strain sdh2, hits give low values 1.01 | locus YLR027C, strain aat2, hits give low values 1.01 | locus YLR113W, strain HOG1, hits give low values 0.95 | locus YLR221C, strain rsa3, hits give low values 1.01 | locus YLR258W, strain gsy2, hits give low values 1.02 | locus YLR262C, strain YPT6 (second series), hits give low values 1.02 | locus YLR320W, strain mms22, hits give low values 1.01 | locus YLR342W, strain FKS1, hits give low values 1.03 | locus YLR357W, strain rsc2, hits give low values 1.03 | locus YLR370C, strain arc18, hits give low values 1.02 | locus YLR384C, strain iki3, hits give low values 1.02 | locus YML120C, strain ndi1, hits give low values 1.02 | locus YMR058W, strain fet3, hits give low values 1.02 | locus YMR125W, strain sto1, hits give low values 1.03 | locus YMR129W, hits give low values 1.01 | locus YMR205C, strain PFK2, hits give low values 1.02 | locus YMR231W, strain pep5, hits give low values 1.02 | locus YNL071W, strain lat1, hits give low values 1.02 | locus YNL183C, strain NPR1, hits give low values 0.955 | locus YNL209W, strain ssb2, hits give low values 1.02 | locus YNL248C, strain rpa49, hits give low values 1.01 | locus YNL322C, strain KRE1 (second series), hits give low values 1.02 | locus YNR049C, strain mso1, hits give low values 1.02 | locus YOR001W, strain rrp6, hits give low values 1.01 | locus YOR070C, strain gyp1, hits give low values 1.02 | locus YOR080W, strain dia2, hits give low values 1.03 | locus YOR083W, strain WHI5, hits give low values 1 | locus YOR106W, strain vam3, hits give low values 1.01 | locus YOR231W, strain MKK1, hits give low values 0.945 | locus YOR265W, strain rbl2, hits give low values 1.02 | locus YOR270C, strain vph1, hits give low values 1.04 | locus YOR290C, strain snf2, hits give low values 0.982 | locus YPL051W, strain arl3, hits give low values 1 | locus YPL078C, strain atp4, hits give low values 1.01 | locus YPL106C, strain sse1, hits give low values 1.04 | locus YPL240C, strain hsp82, hits give low values 1.02 | locus YPL256C, strain CLN2, hits give low values 0.962

Source: PubChem BioAssay AID1159580 (chemical genetic matrix, 2015)
